Bioassay records deposited in PubChem BioAssay by National Center for Advancing Translational Sciences (NCATS).
IL1B secr inh: inhibitors of inflammasome signaling (IL-1 beta secretion) | THP-1 LPS/ATP IL-1B secretion, AlphaLISA, 16 h; stronger effect = lower value | activity change, % at 57.5 µM | 360,000 tested, 4.7% active | AID 743279; in the data active = activity change below about -50%; inconclusive = mostly about -30% to -49%
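THP-1 cells pretreated 1 hr with compounds (up to 57.5 uM final), then stimulated with LPS (250 ng/mL final) plus ATP (1.25 mM final); secreted IL-1B measured by AlphaLISA after 16 hr, decreased signal indicating inhibition.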
DT40 TDP1 no CPT: qHTS for Inhibitors of human tyrosyl-DNA phosphodiesterase 1 (TDP1): qHTS in cells in absence of CPT; DT40 Tdp1-/- hTDP1 cells, no CPT, ATP luminescence, 48 h; 420,000 tested, 15% active; Potency, µM (doses to about 46.2 µM), for inactives: at the top dose activity change, negative = growth inhibition, actives largely listed as inhibitors; AID 686978, 2013; also: potency is read from the fitted curve at half-maximal effect; nearly all actives have a fitted effect of over 55% in size
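Readout: luminescence from CellTiter-Glo after 30 min in the dark at RT. Cells: DT40 Tdp1-/- with stable hTDP1, 400/well. Exposure: compounds alone, ≥48 hr, 37 °C.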
TDP1 cell CPT: growth inhibition of DT40 Tdp1-/-;hTDP1 cells with camptothecin (screen for TDP1 inhibitors). 420,000 tested, 12% active. Potency, µM (highest dose often 46.2 µM), without a hit: top-dose activity change, negative = growth inhibition, actives largely listed as inhibitors. chicken DT40 Tdp1-/-;hTDP1 cells + 20 nM CPT, ATP luminescence, 48 h; also: potency is read from the fitted curve at half-maximal effect; nearly all actives have a fitted effect of over 55% in size
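Cell growth measured by CellTiter-Glo luminescence after a minimum 48 h, 37 C compound exposure with 20 nM CPT in Tdp1-knockout DT40 cells stably expressing hTDP1, seeded 400/well; qHTS titration format.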
HT1080 IDH1KD tx: kills HT-1080 cells with IDH1 knockdown; HT-1080 IDH1 knockdown viability, ATP luminescence, 48 h; Potency, µM (titrated, usually from 46.1 µM), for inactives: at the highest dose activity, negative = toxicity, usual class: cytotoxic; 360,000 tested, 2% active; AID 686971;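 also: potency is read from the fitted curve at half-maximal effect; 0% = DMSO wells and -100% = cell-free medium wells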
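Assay cells: HT-1080 with IDH1 knockdown, 750 per well, RPMI/5% FBS. Exposure: 48 h at 37 °C following 2 h pre-incubation. Read: CellTiter-Glo luminescence; fitted concentration-response, curve class assigned.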
HT1080-NT tox: kills 2HG-producing HT-1080-NT fibrosarcoma cells; Potency, µM (titrated, usually from 46.1 µM), inactives show at the top dose activity, negative = less viability, usual class: cytotoxic; AID 686970; HT-1080-NT fibrosarcoma viability, CellTiter-Glo ATP luminescence, 48 h; 360,000 tested, 1.6% active;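 also: NT is the 2HG producing partner of a matched IDH1 knockdown line; potency is read from the fitted curve at half-maximal effect; 0% = DMSO-treated cells and -100% = media-only wells without cells; nearly all actives have a fitted effect of over 55% in size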
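Toxicity toward the 2HG-producing NT line was scored as %Activity, normalised to DMSO and no-cell wells, from CellTiter-Glo luminescence after 48 hours' treatment.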
The depositor's hits bear a star; u = inconclusive; x = no result shown. Most compounds without a hit are left out; they make up all but 19% or so of the library. Unless noted, calls follow the shape of the dose curve; as a rule, active = well fitted curve in the direction sought with a large enough effect; inconclusive = small, poorly fitted or top-dose-only effect, or another doubt; inactive = no such curve, though single readings can be large; an effect the other way counts as inactive or inconclusive. Unless noted, % is scaled to controls: 0 for no effect and ±100 for the full control effect.

SMILES	IL1B secr inh	DT40 TDP1 no CPT	TDP1 cell CPT	HT1080 IDH1KD tx	HT1080-NT tox
O=C(Nc1nnc(SCc2cc(=O)c3ccccc3[nH]2)s1)c1ccccc1	x	7.3µM*	23µM*	x	x
C=C1C(=C/C=C2\CCC[C@]3(C)[C@@H]([C@H](C)CCCC(C)C)CC[C@@H]23)C[C@@H](O)C[C@@H]1O	x	11µM*	u	x	x
CC(=O)c1c(C)[nH]c(C(=O)CSc2nnc3ccccn23)c1C	33	-12%	2%	26%	20%
CC(=O)NCCNC(=O)Cn1nnc(-c2ccccc2)c1COc1ccc2ccccc2c1	25	u	u	10%	6%
Cn1c(=O)[nH]c(=O)c2c1nc(NCCN)n2CCOc1ccccc1	27	13µM*	u	22%	6%
O=C(CCSc1ccc(Cl)cc1)N1CCN(S(=O)(=O)c2ccccc2)CC1	-13	18µM*	21µM*	-11%	-8%
Cc1ccc(N(C)C(=O)CC(C)S(=O)(=O)c2ccc3c(c2)NC(=O)CO3)cc1 (configuration not stated)	24	u	-7%	1%	-1%
CCCCn1c(N)c(N(CCC(C)C)C(=O)CC2CCCC2)c(=O)[nH]c1=O	-2	-18%	5%	10%	6%
COc1ccc(C2CC(=O)c3cnc(NC(=O)c4ccccc4)nc3C2)c(OC)c1 (configuration not stated)	0	7.3µM*	6.5µM*	-26%	-16%
CCN1C(=O)CC(C(C)C)N(C2CCCC2)c2nc(Nc3ccc(C(=O)NC4CCN(C)CC4)cc3OC)ncc21 (configuration not stated)	-74*	u	u	-22%	-22%
CC(=O)N1c2ccc(S(=O)(=O)N3CCC(C(=O)NC4CCCCC4)CC3)cc2CC1C (configuration not stated)	70	10%	-16%	2%	2%
O=C(NCc1ccc(Cl)cc1)c1cnc2sc(N3CCCCCC3)nn2c1=O	x	-1%	15%	x	x
c1ccc(Cc2nnc3n2CCN(Cc2cnc(-c4ccccc4)s2)CC3)cc1	x	-15%	-20%	x	x
CC(=O)c1sc(N/N=C\c2ccc(Br)cc2)nc1C	-3	u	u	6%	8%
CCN(CC)S(=O)(=O)c1cc(NS(=O)(=O)c2cccc(C(=O)O)c2)ccc1C	-8	-12%	1%	21%	-24%
Cc1nc(N2CCCCC2)c2c(C)c(C(=O)Nc3cccc(C(F)(F)F)c3)sc2n1	-8	u	u	-10%	u
CCOC(=O)c1ccc(NC(=O)c2cc3c([nH]c2=O)CC(c2ccccc2)CC3=O)cc1 (configuration not stated)	x	-27%	11%	x	x
C/C=C/c1cccc(-c2nc(C(=O)NC3Cc4ccccc4C3)cc3c2[C@@H](CCO)N(C(C)=O)C3)c1	-57*	u	15µM*	u	u
CCc1nc2ccc(C(=O)NCCOc3ccc(OC)cc3)cn2c1N(C=O)Cc1ccc(OC)cc1	0	u	23µM*	-4%	1%
Cn1c(=O)c2c(-c3ccccc3)n(-c3cc(C(=O)O)ccc3O)cc2n(C)c1=O	8	5%	-15%	14%	28%
O=C(O)c1ccccc1CSc1nc2ccccc2n1Cc1ccccc1C(=O)O	8	1%	-6%	6%	6%
Cc1ccc(C)c(N2CCN(C(=O)c3ccc4c(=O)n(CCc5ccccc5)c(=O)[nH]c4c3)CC2)c1	x	16µM*	21µM*	x	x
Cc1ccc(Sc2cc(C(=O)NCCCN(C)C)c3ccccc3n2)cc1	-69*	u	-11%	18µM*	u
Cn1c(=O)[nH]c(=O)c2c1nc(N1CCCCCC1)n2CCSc1nc2ccccc2[nH]1	30	-27%	-15%	17%	1%
Cc1cccc(C(=O)N2CCC(=O)N([C@H](COCc3ccc(Cl)cc3)Cc3ccccc3)CC2)c1	-12	u	u	u	u
Cc1ccc(S(=O)(=O)N2CCOCC2)cc1NC(=O)c1cc2c(s1)CCC2	u	16µM*	u	2%	0%
